From PubChem BioAssay (NCI) come the findings set out here.

The panel holds about 83,000 compounds, 20% with a hit somewhere; the sample as a whole holds those more often.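 Interpretation: 100, growth as untreated; towards 0, rising growth inhibition; 0, no net growth; 0 to -100, cell death. Compounds scoring below 10 were considered active.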 Values without a mark were called inactive. Calls of active or inactive are those of the source.

Among the test systems are SR leukemia; RPMI-8226 leukemia; OVCAR-8 ovarian; OVCAR-5 ovarian; OVCAR-4 ovarian; SK-OV-3 ovarian; IGROV1 ovarian; OVCAR-3 ovarian; HS 578T breast; NCI/ADR-RES ovarian.
What all share (experiment): NCI-60 one-dose screen, 48 h (100 = growth as untreated, 0 = no growth, -100 = all killed)
Details in all cases: 10 µM unless noted

With `COc1ccc(C2=C(c3ccccc3)c3ccc(OC(C)=O)cc3OC2(C)C)cc1`, the growth was 41.2% in the experiment on SR leukemia; 32% in the experiment on RPMI-8226 leukemia; 125% with OVCAR-8 ovarian; 85.3% in the experiment with OVCAR-5 ovarian; 88.2% with OVCAR-4 ovarian; 116% in the experiment with SK-OV-3 ovarian. The growth was 96.7% with IGROV1 ovarian, 85.1% in the experiment with OVCAR-3 ovarian, 104% in the experiment with HS 578T breast and 77.2% in the experiment on NCI/ADR-RES ovarian.

As to `Cc1ccc2[nH]c(=S)n(-c3ccc(S(=O)(=O)Nc4ccc(Cl)nn4)cc3)c(=O)c2c1`, the growth in the experiment on SR leukemia was 94.2%; in the experiment on RPMI-8226 leukemia, 103%; in the experiment on OVCAR-8 ovarian it was 97.7%; in the experiment on OVCAR-5 ovarian it was 103%; in the experiment with OVCAR-4 ovarian, 110%; with SK-OV-3 ovarian, 108%. The growth is 105% in the experiment on IGROV1 ovarian, 108% with OVCAR-3 ovarian, 94.4% in the experiment on HS 578T breast and 103% in the experiment with NCI/ADR-RES ovarian.

On to `NC(=O)C1(N2CCCCC2)CCN(CCCC(=O)c2ccc(F)cc2)CC1`, for which the growth in the experiment on SR leukemia is 11.4%; in the experiment with RPMI-8226 leukemia it was 29.5%; in the experiment on OVCAR-8 ovarian, 51.1%; in the experiment with OVCAR-5 ovarian it was 72.7%; in the experiment with OVCAR-4 ovarian, 59.8%; with SK-OV-3 ovarian, 30.8%. In addition, the growth in the experiment on IGROV1 ovarian is 62.6%; in the experiment on OVCAR-3 ovarian, -14.7% (active); with HS 578T breast it was -2.41% (active); with NCI/ADR-RES ovarian, 100%.

Consider `COc1ccc(C(=O)c2cc3c(N)c(C(=O)Nc4ccc(Br)cc4)sc3nc2C)cc1`, for which the growth with SR leukemia is 51.5%; with RPMI-8226 leukemia, 77%; in the experiment with OVCAR-8 ovarian it was 37.2%; in the experiment with OVCAR-5 ovarian, 88%; with OVCAR-4 ovarian, 0.804% (active); with SK-OV-3 ovarian, 62.1%. Further, the growth in the experiment on IGROV1 ovarian is 85.9%; with OVCAR-3 ovarian, 65.4%; with HS 578T breast, 32.3%; with NCI/ADR-RES ovarian it was 70%.

For the molecule `COc1ccc(C(=O)c2cc3c(N)c(C(=O)Nc4cccc(Cl)c4)sc3nc2C)cc1`, the growth in the experiment with SR leukemia is -18.2% (active); in the experiment on RPMI-8226 leukemia, 9.77% (active); with OVCAR-8 ovarian it was 27.1%; in the experiment with OVCAR-5 ovarian, 49.3%; in the experiment with OVCAR-4 ovarian it was 49.5%; in the experiment with SK-OV-3 ovarian, 44%. In addition, the growth with IGROV1 ovarian is 47.9%; in the experiment on OVCAR-3 ovarian it was 0.514% (active); with HS 578T breast, 18.5%; in the experiment on NCI/ADR-RES ovarian, 8.84% (active).

For `CCCCCCCCCCN=C(N)N=C(N)N`, the growth in the experiment on SR leukemia was 37.8%; with RPMI-8226 leukemia, 34.8%; in the experiment on OVCAR-8 ovarian it was 43.5%; with OVCAR-5 ovarian it was 64.1%; in the experiment with OVCAR-4 ovarian, 44.9%; in the experiment on SK-OV-3 ovarian, 52.3%. The growth in the experiment on IGROV1 ovarian is 12.1%; in the experiment with OVCAR-3 ovarian, 41.9%; in the experiment with HS 578T breast, 55%; with NCI/ADR-RES ovarian it was 79.5%.

With `CCN(CC)CCSCCCNc1c(C)cnc2cc(Cl)ccc12`, the growth is 30.9% with SR leukemia; 83% in the experiment on RPMI-8226 leukemia; 93.2% in the experiment with OVCAR-8 ovarian; 98.4% with OVCAR-5 ovarian; 86% with OVCAR-4 ovarian; 108% with SK-OV-3 ovarian. In addition, the growth is 85.4% with IGROV1 ovarian, 82.5% in the experiment on OVCAR-3 ovarian, 102% in the experiment with HS 578T breast and 82.5% in the experiment on NCI/ADR-RES ovarian.

Regarding `O=c1[nH]c(=O)[nH]c(=S)[nH]1`, the growth was 106% in the experiment on SR leukemia; 106% with RPMI-8226 leukemia; 101% in the experiment with OVCAR-8 ovarian; 102% with OVCAR-5 ovarian; 109% in the experiment with OVCAR-4 ovarian; 111% with SK-OV-3 ovarian. Moreover, the growth in the experiment with IGROV1 ovarian is 102%; in the experiment on OVCAR-3 ovarian it was 119%; in the experiment with HS 578T breast, 99.3%; with NCI/ADR-RES ovarian, 105%.

As for `COc1cc2nc(-c3ccc(-c4nn[nH]n4)cc3)[nH]c(=O)c2cc1OC`, the growth is 97.8% with SR leukemia; 81.8% in the experiment on RPMI-8226 leukemia; 105% in the experiment on OVCAR-8 ovarian; 99.4% in the experiment with OVCAR-5 ovarian; 115% in the experiment on OVCAR-4 ovarian; 108% with SK-OV-3 ovarian. Also, the growth with IGROV1 ovarian was 108%; in the experiment on OVCAR-3 ovarian, 112%; in the experiment on HS 578T breast, 110%; in the experiment on NCI/ADR-RES ovarian, 101%.

`c1ccc2c(-c3c4ccsc4cc4[nH]c5ccccc5c34)c[nH]c2c1`: the growth with SR leukemia was 25.7%; in the experiment on RPMI-8226 leukemia, 14.8%; in the experiment on OVCAR-8 ovarian, 56.9%; with OVCAR-5 ovarian, 75.2%; with OVCAR-4 ovarian, 40.8%; in the experiment on SK-OV-3 ovarian, 49.5%. Further, the growth was 38.1% in the experiment on IGROV1 ovarian, 13.8% in the experiment with OVCAR-3 ovarian, 33.4% in the experiment on HS 578T breast and 20.4% with NCI/ADR-RES ovarian.

With `COc1ccc(C(=O)c2cc3c(N)c(C(=O)Nc4cccc(OC)c4)sc3nc2C)cc1`, the growth in the experiment on SR leukemia was -2.44% (active); in the experiment on RPMI-8226 leukemia it was 15.2%; in the experiment with OVCAR-8 ovarian it was 15%; in the experiment on OVCAR-5 ovarian, 46.8%; in the experiment on OVCAR-4 ovarian it was 49.5%; in the experiment with SK-OV-3 ovarian it was 36.5%. Moreover, the growth in the experiment on IGROV1 ovarian was 37.6%; in the experiment on OVCAR-3 ovarian it was 1.93% (active); with HS 578T breast, 24.6%; with NCI/ADR-RES ovarian it was 4.09% (active).

Take `COc1ccc(/C=C(/c2ccccc2)[N+](=O)[O-])cc1`: the growth was -19.1% (active) with SR leukemia; -28% (active) with RPMI-8226 leukemia; -7.29% (active) in the experiment with OVCAR-8 ovarian; -59.6% (active) in the experiment on OVCAR-5 ovarian; -59.5% (active) in the experiment with OVCAR-4 ovarian; 9.1% (active) in the experiment with SK-OV-3 ovarian. Besides, the growth was -26.1% (active) in the experiment with IGROV1 ovarian, -96.5% (active) with OVCAR-3 ovarian, 14.4% in the experiment with HS 578T breast and 7.74% (active) in the experiment with NCI/ADR-RES ovarian.

For `CC(=O)N1N=C(c2cccc(Nc3ccncc3)c2)CC1c1ccc2c(c1)OCO2` (stereo not given), the growth in the experiment on SR leukemia was 31.5%; in the experiment on RPMI-8226 leukemia it was 78.3%; in the experiment with OVCAR-8 ovarian, 91.4%; in the experiment on OVCAR-5 ovarian it was 94.1%; in the experiment with OVCAR-4 ovarian it was 90.3%; in the experiment on SK-OV-3 ovarian, 78.3%. Moreover, the growth with IGROV1 ovarian was 91.9%; with OVCAR-3 ovarian, 96%; with HS 578T breast it was 80%; in the experiment with NCI/ADR-RES ovarian, 97.2%.

For the molecule `Cc1cccc(Oc2ccc(Nc3ncnc4ccc(NC(=O)CN(C)C)cc34)cc2Cl)c1`, the growth in the experiment with SR leukemia was 1.9% (active); in the experiment with RPMI-8226 leukemia, 46.6%; in the experiment on OVCAR-8 ovarian it was 57.3%; in the experiment on OVCAR-5 ovarian it was 60.9%; with OVCAR-4 ovarian, 45.2%; with SK-OV-3 ovarian, 16%. Further, the growth in the experiment on IGROV1 ovarian is 3.8% (active); in the experiment with OVCAR-3 ovarian, 40.7%; in the experiment with HS 578T breast, 68%; in the experiment on NCI/ADR-RES ovarian, 47.2%.
